The values below come from article PMC12820563, “FoxP3 forms a head-to-head dimer in vivo and stabilizes its multimerization on adjacent microsatellites”.

In all, about 16,000 sequences were measured (“rpm ratio (pull-down/input)”: median about 0.94, highest 2% from about 1.7 on). This is one part of a sample in which the highest values are shown more often than they occur.

In the test the target is T1, MBP-FoxP1dN (Mus musculus, UniProt P58462 326-579).
T1 sequence: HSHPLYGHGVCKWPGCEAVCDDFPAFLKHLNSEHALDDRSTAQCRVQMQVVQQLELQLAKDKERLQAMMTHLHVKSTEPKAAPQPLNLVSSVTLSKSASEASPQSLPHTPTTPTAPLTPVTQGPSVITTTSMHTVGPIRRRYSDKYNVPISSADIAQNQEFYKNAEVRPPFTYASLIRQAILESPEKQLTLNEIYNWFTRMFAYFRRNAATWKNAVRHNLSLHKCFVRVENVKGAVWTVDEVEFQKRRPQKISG
The test can be described thus: PD-seq (MBP pull-down with sequencing); 20 mM Tris-HCl pH 7.5, 100 mM NaCl, 1.5 mM MgCl2, 0.4 uM protein, 0.1 uM dsDNA library, 30 min, room temperature, amylose pull-down; high values mean tight binding. To be noted: protein: recombinant; tags: His6-MBP; chain copies: 2; dsDNA, one strand shown. An outline of the steps:
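A fragment of mouse FoxP3 or FoxP1 without its N-terminus, carrying a His6-MBP tag and produced in E. coli, was combined at 0.4 µM with a 0.1 µM degenerate double-stranded DNA library filled in with Klenow. The mixture sat for 30 min at room temperature in Tris pH 7.5 buffer containing NaCl and MgCl2. Protein–DNA complexes were captured on amylose resin, washed three times, and the DNA was freed with proteinase K, barcoded by PCR and sequenced on Illumina. Binding is expressed as reads-per-million enrichment of pull-down over input, with replicates pooled.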
For the sequence “GATGATTGTTCTCCCAGCTGATGAATTGCATCCCTCGAGTAAACAAATTTTCCTAATCTTTCTGTTCAAGCGCCATCTAC”, the binding signal is 1.46 RPM ratio (pull-down/input).

For the sequence “GATGATTGTTCTCCCAGCTGATGAATTTCGTCTCTCGAGTAAACAAATTTTCCTAATCTTTCTGTTCAAGCGCCATCTAC”, the binding signal was 0.896 RPM ratio (pull-down/input).

For “GATGATTGTTCTCCCAGCTGATGAATTTGTTAGTTCGAGTAAACAAATTTTCCTAATCTTTCTGTTCAAGCGCCATCTAC”, the binding signal is 1.78 RPM ratio (pull-down/input).

Consider “GATGATTGTTCTCCCAGCTGATGAATTCCGCCGATCGAGTAAACAAATTTTCCTAATCTTTCTGTTCAAGCGCCATCTAC”, for which the binding signal is 0.721 RPM ratio (pull-down/input).

Regarding “GATGATTGTTCTCCCAGCTGATGAATTTCCGGAATCGAGTAAACAAATTTTCCTAATCTTTCTGTTCAAGCGCCATCTAC”, the binding signal was 0.872 RPM ratio (pull-down/input).

As to “GATGATTGTTCTCCCAGCTGATGAATTCGGGGCCTCGAGTAAACAAATTTTCCTAATCTTTCTGTTCAAGCGCCATCTAC”, the binding signal was 0.744 RPM ratio (pull-down/input).

As for “GATGATTGTTCTCCCAGCTGATGAATTACTTCATTCGAGTAAACAAATTTTCCTAATCTTTCTGTTCAAGCGCCATCTAC”, the binding signal is 1.11 RPM ratio (pull-down/input).

Turning to “GATGATTGTTCTCCCAGCTGATGAATTATGACAATCGAGTAAACAAATTTTCCTAATCTTTCTGTTCAAGCGCCATCTAC”, the binding signal was 1.38 RPM ratio (pull-down/input).

In the case of “GATGATTGTTCTCCCAGCTGATGAATTGCTATTATCGAGTAAACAAATTTTCCTAATCTTTCTGTTCAAGCGCCATCTAC”, the binding signal was 1.8 RPM ratio (pull-down/input).

Consider “GATGATTGTTCTCCCAGCTGATGAATTACCAAAATCGAGTAAACAAATTTTCCTAATCTTTCTGTTCAAGCGCCATCTAC”, for which the binding signal is 1.3 RPM ratio (pull-down/input).

For the sequence “GATGATTGTTCTCCCAGCTGATGAATTGATGCATTCGAGTAAACAAATTTTCCTAATCTTTCTGTTCAAGCGCCATCTAC”, the binding signal is 1.74 RPM ratio (pull-down/input).

Take “GATGATTGTTCTCCCAGCTGATGAATTTACTAAATCGAGTAAACAAATTTTCCTAATCTTTCTGTTCAAGCGCCATCTAC”: the binding signal is 1.72 RPM ratio (pull-down/input).

With “GATGATTGTTCTCCCAGCTGATGAATTGTATATTTCGAGTAAACAAATTTTCCTAATCTTTCTGTTCAAGCGCCATCTAC”, the binding signal is 1.52 RPM ratio (pull-down/input).

As for “GATGATTGTTCTCCCAGCTGATGAATTTTATTTATCGAGTAAACAAATTTTCCTAATCTTTCTGTTCAAGCGCCATCTAC”, the binding signal was 2.95 RPM ratio (pull-down/input).

In the case of “GATGATTGTTCTCCCAGCTGATGAATTGAAAGCATCGAGTAAACAAATTTTCCTAATCTTTCTGTTCAAGCGCCATCTAC”, the binding signal was 1.2 RPM ratio (pull-down/input).

As for “GATGATTGTTCTCCCAGCTGATGAATTCTGCCTGTCGAGTAAACAAATTTTCCTAATCTTTCTGTTCAAGCGCCATCTAC”, the binding signal is 0.791 RPM ratio (pull-down/input).

Take “GATGATTGTTCTCCCAGCTGATGAATTACCAATCTCGAGTAAACAAATTTTCCTAATCTTTCTGTTCAAGCGCCATCTAC”: the binding signal is 0.961 RPM ratio (pull-down/input).

Turning to “GATGATTGTTCTCCCAGCTGATGAATTTGTGATTTCGAGTAAACAAATTTTCCTAATCTTTCTGTTCAAGCGCCATCTAC”, the binding signal is 1.41 RPM ratio (pull-down/input).

For the sequence “GATGATTGTTCTCCCAGCTGATGAATTATTTCTGTCGAGTAAACAAATTTTCCTAATCTTTCTGTTCAAGCGCCATCTAC”, the binding signal is 1.11 RPM ratio (pull-down/input).

Take “GATGATTGTTCTCCCAGCTGATGAATTGCCCAGTTCGAGTAAACAAATTTTCCTAATCTTTCTGTTCAAGCGCCATCTAC”: the binding signal is 0.931 RPM ratio (pull-down/input).

In the case of “GATGATTGTTCTCCCAGCTGATGAATTCGAATCTTCGAGTAAACAAATTTTCCTAATCTTTCTGTTCAAGCGCCATCTAC”, the binding signal is 0.84 RPM ratio (pull-down/input).

With “GATGATTGTTCTCCCAGCTGATGAATTAGATTTATCGAGTAAACAAATTTTCCTAATCTTTCTGTTCAAGCGCCATCTAC”, the binding signal was 1.13 RPM ratio (pull-down/input).

On to “GATGATTGTTCTCCCAGCTGATGAATTCCTGTTATCGAGTAAACAAATTTTCCTAATCTTTCTGTTCAAGCGCCATCTAC”, for which the binding signal is 1.65 RPM ratio (pull-down/input).
